Calls of active or inactive are those of the source. Rule for the calls: active = hit-call score of the fitted dose curve at least 0.9, where 1 is the maximum; inactive = score below 0.9.
Read-out: Monokine induced gamma interferon (MIG), CXCL9 (gene 4283)
Experiment: BSK_BE3C_MIG: BioMAP Diversity Plus: BE3C Assay for Monokine induced gamma interferon (MIG) Biomarker Activity (AID 2283035);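 for outcome: MIG protein measured by ELISA in BE3C cultures after 24 h of dosing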
Conditions: primary human bronchial epithelial cells; actives raise or lower the signal
Method in brief: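 ELISA quantified MIG after 24 h exposure of primary bronchial epithelial cultures, analysed in both directions relative to DMSO. Cytotoxicity tracked in parallel cultures by sulforhodamine B staining.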

outcome, inactive:
CCOC(=O)COc1ccc2c(c1)CC(NCC(O)c1cccc(Cl)c1)CC2 (stereo not given)
O=C1OC(=O)C2C3C=CC(C3)C12 (stereo not given)
O=P(OC(CCl)CCl)(OC(CCl)CCl)OC(CCl)CCl
CCCCCCCCCCCCCCCO
COCCOCCOCCOC
CC(C)=CCCC(C)CCO (stereo not given)
C1=CCCC=CCCC=CCC1
CC[C@H]1CC[C@H](NCc2cc3c(cc2OC)[C@H]2C[C@H]2C(=O)N3C)[C@H](c2ccccc2)N1
CC(C)(O)c1coc(S(=O)(=O)NC(=O)Nc2c3c(cc4c2CCC4)CCC3)c1
CCN(C(=O)c1cc(C)cc(OC[C@H](C)Nc2ccncc2)c1)C(C)C
Cc1ccc(S(=O)(=O)O)cc1C
CNS(=O)(=O)c1cc(C(=O)N2CCC(CCN3C4CCC3CC(n3c(C)nc5ccccc53)C4)(c3cccc(F)c3)CC2)c(Cl)cc1F (stereo not given)
CCCCC(CC)COC(=O)CCCCCCCCC(=O)OCC(CC)CCCC (stereo not given)
O=C(NS(=O)(=O)/C=C/c1ccccc1)c1ccc(F)cc1Cl
COCCOc1cc2cc(C(=O)NC3CCN(C(C)C)CC3)n(CC(=O)Nc3ccc(Cl)cn3)c2cn1
CCCCCCCCO
CC(C)CCCCCCOC(=O)c1ccc(C(=O)OCCCCCCC(C)C)c(C(=O)OCCCCCCC(C)C)c1
Nc1nc2ncc(CNc3ccc(C(=O)N[C@@H](CCC(=O)O)C(=O)O)cc3)nc2c(=O)[nH]1
Cn1c(=O)cc(Oc2ccc(F)cc2F)c2cnc(NCC(C)(C)O)nc21
CC(=O)OCCC(C)C
COC(=O)CC(=O)OC
Cc1c(-c2cccnc2)c2ccccc2n1CCCCC(=O)O
Nc1cccc(N)c1
COC(=O)c1ccccc1O
CC[C@H]1OC(=O)[C@H](C)[C@@H](O[C@H]2C[C@@](C)(OC)[C@@H](O)[C@H](C)O2)[C@H](C)[C@@H](O[C@@H]2O[C@H](C)C[C@H](N(C)C)[C@H]2O)[C@](C)(O)C[C@@H](C)C(=O)[C@H](C)[C@@H](O)[C@]1(C)O

AC50, active:
O=C(CCCCCCCCc1cccnc1)N1CCC(C=C(c2ccccc2)c2ccccc2)CC1 27.9 µM
CCOc1cccc(-n2cc(C(=O)N3CCN(c4cc(C(=O)O)c5ccccc5c4)CC3)nc2-c2ccc(C)cc2)c1 32.6 µM
O=C(OC[C@H]1O[C@@H](OC(=O)c2cc(O)c(O)c(OC(=O)c3cc(O)c(O)c(O)c3)c2)[C@H](OC(=O)c2cc(O)c(O)c(OC(=O)c3cc(O)c(O)c(O)c3)c2)[C@@H](OC(=O)c2cc(O)c(O)c(OC(=O)c3cc(O)c(O)c(O)c3)c2)[C@@H]1OC(=O)c1cc(O)c(O)c(OC(=O)c2cc(O)c(O)c(O)c2)c1)c1cc(O)c(O)c(OC(=O)c2cc(O)c(O)c(O)c2)c1 10.2 µM
CCc1cc(SCc2sc(-c3ccc(C(F)(F)F)cc3)nc2CN2CCN(c3ccc(OC)cc3)CC2)ccc1OCC(=O)O 5.52 µM
CC[C@H](C)C(=O)O[C@H]1C[C@@H](C)C=C2C=C[C@H](C)[C@H](CC[C@@H]3C[C@@H](O)CC(=O)O3)[C@H]21 36.1 µM
